Screen size: about 320,000 compounds; about 8,000 (2.5%) were called active. The sample as a whole holds a higher share of actives than the screen did. Values without a mark were called inactive. Rule as the data show it: active = activation above about 47%; inactive = the rest.
What follows are molecules tested against Aryl hydrocarbon receptor (Homo sapiens) (UniProt P35869) (assay: AHR activators, primary screen, cell-based, luminescence, luciferase reporter, human (AID 2796;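 also: 0% = vehicle wells and 100% = reference agonist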)). Conditions: AHR-responsive luciferase reporter cells, at 5 µM, active compounds read high.
Chain of Aryl hydrocarbon receptor (Homo sapiens) (P35869 whole entry, looked up): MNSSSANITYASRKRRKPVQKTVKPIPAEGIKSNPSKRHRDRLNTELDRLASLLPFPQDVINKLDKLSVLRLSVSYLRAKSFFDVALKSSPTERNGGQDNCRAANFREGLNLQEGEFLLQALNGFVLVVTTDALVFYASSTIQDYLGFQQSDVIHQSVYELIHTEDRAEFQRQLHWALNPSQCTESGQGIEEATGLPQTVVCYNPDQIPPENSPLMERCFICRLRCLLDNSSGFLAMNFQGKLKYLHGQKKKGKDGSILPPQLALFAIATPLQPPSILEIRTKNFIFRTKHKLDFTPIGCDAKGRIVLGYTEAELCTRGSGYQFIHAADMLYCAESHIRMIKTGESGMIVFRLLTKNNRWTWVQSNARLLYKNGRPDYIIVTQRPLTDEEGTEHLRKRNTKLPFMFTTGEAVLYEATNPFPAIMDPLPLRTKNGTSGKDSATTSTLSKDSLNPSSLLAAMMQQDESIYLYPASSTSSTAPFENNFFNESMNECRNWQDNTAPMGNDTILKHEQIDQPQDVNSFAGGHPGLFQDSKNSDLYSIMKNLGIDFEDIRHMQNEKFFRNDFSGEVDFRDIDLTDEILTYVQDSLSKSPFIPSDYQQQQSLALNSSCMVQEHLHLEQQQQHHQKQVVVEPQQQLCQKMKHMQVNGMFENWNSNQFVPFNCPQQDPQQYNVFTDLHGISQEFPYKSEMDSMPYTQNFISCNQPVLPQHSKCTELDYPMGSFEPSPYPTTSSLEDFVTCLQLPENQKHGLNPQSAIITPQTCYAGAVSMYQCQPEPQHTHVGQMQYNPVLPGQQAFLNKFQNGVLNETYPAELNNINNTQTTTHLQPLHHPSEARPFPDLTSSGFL

SMILES	activation
CCN(CC)C(=O)Oc1ccc(Br)cc1C(=O)Nc1ccc(F)c(Cl)c1	86.6% (active)
COc1ccc2sc(-c3ccc(N(C)C)cc3)c(C#CCO)c2c1	64.8% (active)
Cc1cccc(NC(=O)Nc2ccc3c(c2)OCO3)n1	180% (active)
COCCCNC(=S)N1CCCC(c2nc3cc(C)c(C)cc3[nH]2)C1 (stereo unspecified)	12.7%
O=C(O)CCC(=O)NCc1ccc2[nH]c3c(c2c1)CCCC3	1.38%
Cc1nc(SCC(=O)NC2CCCCC2C)c(C#N)c(C)c1C (stereo unspecified)	-1.86%
Cc1ccccc1N1CCN(C2CCCN(C(=O)c3cn4c(C)cccc4n3)C2)CC1 (stereo unspecified)	1.46%
O=C(NCCCNc1ccc([N+](=O)[O-])cc1Cl)c1ccccc1F	-0.83%
O=C(Nc1cccc(S(=O)(=O)NC2=NCCC2)c1)c1ccc(F)cc1F	1.17%
Cc1[nH]n(C(N)=S)c(=O)c1N=Nc1ccc(Cl)cc1Cl	55.6% (active)
CCCN(CC1CC1)C(=S)NC(=O)c1ccccc1Br	0.93%
C/C(=N\Nc1ncc(Cl)cc1Cl)c1ccc(S(=O)(=O)NCc2ccco2)cc1	29.9%
COc1ccccc1C(=O)NCCC(=O)NN1C(=O)NC2(CCCCC2)C1=O	-0.92%
CC(=O)C1=C(O)C(=O)N(c2ccc(Br)cc2)C1c1ccc([N+](=O)[O-])cc1 (stereo unspecified)	62.3% (active)
COc1ccc(-c2cc(C(=O)NCCCn3ccnc3)no2)cc1	15.1%
Cc1cc(C)n(CC(O)COc2ccc(C(C)(C)C)cc2)n1 (stereo unspecified)	1.06%
O=C(Nc1ccc(N2CCCCC2)cc1)c1cc(S(=O)(=O)N2CCOCC2)ccc1F	0.49%
COc1cccc(CNS(=O)(=O)c2cc3c(cc2C)n(C)c(=O)c(=O)n3C)c1	-0.05%
O=C(c1ccc(F)cc1)N1CCC(n2nnc3ccccc32)CC1	-1.01%
CCOc1cc(/C=N/NC(=O)c2cc(-c3ccccc3)nc3ccccc23)ccc1O	16.1%
CC(=O)O[C@H]1CC[C@@]2(C)[C@@H](CC[C@@H]3[C@@H]2CC[C@]2(C)[C@@H](C(C)(C)O)C[C@@H]32)C1	1.86%
N#Cc1cc([N+](=O)[O-])ccc1NC(=O)COC(=O)c1cnccn1	10.8%

SMILES	activation
O=c1c2cc(-c3ccccc3)sc2nc2n1N=C(c1cccs1)CS2	58.8% (active)
COc1ccc(CC(=O)OC(C)C(=O)Nc2ccc(S(N)(=O)=O)cc2)cc1 (stereo unspecified)	0.17%
COc1ccc(-n2nc(C(=O)NCC(=O)N3CCN(c4ccccc4OC)CC3)c3ccccc3c2=O)c(OC)c1	3.01%
FC(F)(F)c1cccc(NC(=S)Nc2cccc(Cl)c2)c1	6.14%
CC(C)c1ccccc1OCC(O)CN(CC(O)COc1cccc2ccccc12)C(C)C (stereo unspecified)	5.3%
COc1ccc(-c2nc(-c3ccccc3)no2)c(OC)c1	70.8% (active)
Cc1occc(=O)c1OCc1c(Cl)cccc1Cl	2.86%
Brc1ccc(-c2csc(N/N=C/c3cccnc3)n2)cc1	-4.57%
C=CC[C@@H](Cc1ccc(F)cc1)C(=O)OC[C@H]1CCCN1C(=O)[C@H](CC=C)CC(=O)N(CCO)Cc1ccccc1	-1.59%
Cc1cccc(CS(=O)(=O)c2ncc(Cl)c(C(=O)Nc3ccc(F)cc3)n2)c1	27.3%
COc1ccc(CCNC(=O)COC(=O)c2ncc(Cl)c(Cl)c2Cl)cc1OC	-0.83%
COc1cccc(NC(=O)COc2cc(C)cc3oc(=O)cc(C)c23)c1	12.3%
CC(Sc1nc(-c2ccccc2)cc(C(F)(F)F)n1)C(=O)Nc1ccc2c(c1)OCO2 (stereo unspecified)	5.04%
CC(C)(C)n1nc(Cc2cccc3ccccc23)c(C#N)c1N	51.2% (active)
CN(CC(=O)Nc1ccc(OC(F)F)cc1)S(=O)(=O)/C=C/c1ccccc1	3.23%
CSc1nc2sc3c(c2c(=O)[nH]1)CCc1ccccc1-3	74% (active)
O=C(Nc1nc2ccccc2s1)c1ccc2c(c1)OCO2	6.38%
Cn1c(SCC(=O)c2ccccc2)ncc(C(=O)Nc2ccc(F)cc2)c1=O	98.3% (active)
CSC(=S)N/N=C/c1c[nH]c2ccccc12	82% (active)
CCc1ccc(OCC(=O)OC(C)C(=O)NC2CC2)cc1 (stereo unspecified)	-4.56%
O=C(O)c1cccnc1NC1CCCC1	-0.53%
COc1ccc2nc3n(c(=O)c2c1)-c1ccc(Cl)cc1C(=O)NC3Cc1ccccc1 (stereo unspecified)	1.56%

SMILES	activation
CCOC(=O)c1c(S(=O)(=O)Nc2cccc(Cl)c2)c(C)n(C)c1C	21.5%
CCOC(=O)C1CCN(C(=O)CN2C(=O)NC(C)(c3ccc4cc(OC)ccc4c3)C2=O)CC1 (stereo unspecified)	0.29%
COc1cc(C)ccc1OCC(=O)OCC(=O)c1ccc[nH]1	-3.4%
O=C(c1ccncc1)N1CCN(c2ccc3ccccc3n2)CC1	-0.88%
COc1ccc(C(=O)NC(=S)N2CCNC(=O)C2CC(=O)OC(C)C)cc1 (stereo unspecified)	5.47%
O=C(CN1C(=O)NC2(CCCCCC2)C1=O)Nc1ccc([N+](=O)[O-])cc1	-2.64%
Cc1nn(Cc2ccc(Cl)cc2)c(Cl)c1/C=N/NC(=O)c1cccnc1	96.6% (active)
COc1ccccc1NC(=O)c1cc(Cl)nc2ccccc12	48.5% (active)
COc1ccc(OC)c(-n2cc3c(=O)n(C)c(=O)n(C)c3c2)c1	64.9% (active)
COc1ccc2c(Cl)c(C(=O)NCc3ccco3)sc2c1	-3%
CCOC(=O)c1cccc(NC(=O)c2ccc(F)cc2F)c1	5.88%
COc1ccc(NCCc2ccccn2)cc1	4.86%
O=C(CNC(=O)c1ccc2ccccc2c1)Nc1ncccc1O	10.7%
Cc1ccccc1OCCC(=O)OCC(=O)NC(C)c1ccccc1 (stereo unspecified)	-2.01%
CC(C)=CCN1CCN(Cc2ccc(Oc3ncccn3)cc2)CC1CCO (stereo unspecified)	-1.11%
COc1ccc(Nc2nc(N)nc(CSC(=S)N3CCC(C)CC3)n2)cc1	25.5%
CS(=O)(=O)N1CCCC(C(=O)N2CCOCC2)C1 (stereo unspecified)	-4.42%
CCCCNC(=O)CSc1nc2n[nH]c(C)c2c(=N)n1-c1cccc(Cl)c1C	13.7%
CCCCn1c(N)c(N(CCOC)C(=O)CSCC(=O)Nc2cccc(C)c2)c(=O)[nH]c1=O	1.66%
CCOc1ccc(OCc2cccc(C(=O)N(CC)CC)c2)cc1	-5.06%
OCCCNc1nc(-c2ccccc2)c2cc(Cl)ccc2n1	3.68%
COCCNC(=O)CSc1nc2c(n1-c1ccccc1)CCCC2	-0.48%

Reference: PubChem BioAssay AID2796 (The Scripps Research Institute Molecular Screening Center, 2010)
